In ChEMBL document CHEMBL4888484, “Replenishing the malaria drug discovery pipeline: Screening and hit evaluation of the MMV Hit Generation Library 1 (HGL1) against asexual blood stage Plasmodium falciparum ,using a nano luciferase reporter read-out” (2022):
Among all 4,800 compounds or so, about 420 (8.8%) showed an effect of 50% or more. Shown is part of a subset that was picked to be rich in strong results.

Each compound was assayed on Plasmodium falciparum (assay: Confirmatory screen in NF54 nanoGlo assay, in single point, at 2uM, 72h). Conditions: timepoint 72 hour.
Assay type: functional, Erythrocyte
For `CN1C2(c3ccccc3)C3C(=O)N(c4ccccc4)C(=O)C3C1(c1ccccc1)C1C(=O)N(c3ccccc3)C(=O)C12` (stereo not drawn), the “% Inhibition” value was 2%. With `COc1ccc(S(=O)(=O)N(C2CCCCC2)C2CCCCC2)cc1` the “% Inhibition” value was -11%. For `COc1ccc(Cl)cc1NC(=O)Cc1c(C)nc2nc(-c3ccccc3C)nn2c1C`, the “% Inhibition” value was -2%. For `CC(C)(C)OC(=O)N1C2CCC1CC(CC(=O)NC1CCCC1)C2` (stereo not drawn), the “% Inhibition” value was 8%. For `Nc1nc2c(s1)CN(CCc1ccccc1)CC2`, the “% Inhibition” value was 38%. In the case of `COc1cc(C)c2[nH]c3c(c(=O)c2c1)CN(CC(=O)Nc1ccc(C)c(F)c1)CC3`, the “% Inhibition” value is reported as 0%. In the case of `O=C(NCc1ccco1)[C@H]1CCCN(c2nc3ccccc3n(Cc3ccccc3)c2=O)C1`, the “% Inhibition” value is reported as 4%. With `COc1ccc2[nH]c3c(c2c1)CCN(C(=O)c1ccc(C)c(C)c1)[C@@H]3c1ccccc1OC` the “% Inhibition” value was 84%. For `O=C1NCCC[C@@H]1NS(=O)(=O)N1CCc2ccccc2C1`, the “% Inhibition” value was 0%. In the case of `Cc1ccccc1NC(=O)N1CCN(C(=O)c2nonc2N)CC1`, the “% Inhibition” value is reported as -7%. With `CC1CCN(C[C@H]2CCCCCN2C(=O)NCCc2ccccc2)CC1` the “% Inhibition” value was 34%. For `COc1ccc(Cl)cc1S(=O)(=O)N(C)[C@H]1CCc2n[nH]c(=O)n2CC1`, the “% Inhibition” value was -5%. In the case of `COc1ccc2nc(N3CN(Cc4ccccc4)CN(c4nc5ccc(OC)cc5s4)C3)sc2c1`, the “% Inhibition” value is reported as 3%. With `C[C@@H](CNc1nc(-c2ccccc2)nc2nc(-c3ccc(Cl)cc3)oc12)N1CCCCC1` the “% Inhibition” value was 60%. `Cc1ccc2c(c1)c1c(n2S(=O)(=O)c2ccc(C(C)(C)C)cc2)CCCN(C)C1` was tested, and the “% Inhibition” value was 76%. With `Cc1ccccc1CNC(=O)CN(C(C)C)C1CCOCC1` the “% Inhibition” value was 21%. `CC(C)Cc1cc(C(=O)N2CCc3c(C#N)cccc32)cc(O)n1` was tested, and the “% Inhibition” value was -8%. For `O=C(Cn1cnc2cc3c(cc21)OCCCO3)N1CCc2ccccc21`, the “% Inhibition” value was 0%. With `O=C(c1ccccc1)c1c[nH]c2c(F)cc(F)cc2c1=O` the “% Inhibition” value was -5%. In the case of `C[C@H]1CCCN(c2nc(-c3ccccn3)nc3ccccc23)C1`, the “% Inhibition” value is reported as 97%. For `N#Cc1cc(N2CCc3ccccc3C2)nc2ccccc12`, the “% Inhibition” value was 2%. For `C[n+]1ccccc1/C=C/c1c[nH]c2ccccc12`, the “% Inhibition” value was 90%. In the case of `Cc1oc(-c2ccn[nH]2)cc1S(=O)(=O)Nc1cccc(Cl)c1`, the “% Inhibition” value is reported as 52%. For `COc1cccc(-c2nc3n(c2C(=O)NCC(C)C)CCS3(=O)=O)c1`, the “% Inhibition” value was -2%. With `O=C(Cc1ccccc1F)N1CC(n2cnnc2C2CCOCC2)C1` the “% Inhibition” value was -14%. In the case of `Cn1nnnc1NC/C=C/c1ccccc1`, the “% Inhibition” value is reported as -4%. For `Cc1cc(-c2ccccc2)cc(-c2ccccc2)c1-c1cc(-c2ccccc2)cc(-c2ccccc2)n1`, the “% Inhibition” value was -10%. For `Oc1cc(-c2ccc3ccccc3c2)[nH]n1`, the “% Inhibition” value was -11%. For `COc1cccc(CNCc2ccc3c(c2)OCO3)c1OCc1ccc(Cl)cc1Cl`, the “% Inhibition” value was -3%. In the case of `Cc1cc(NC(=O)c2ccc(COc3ccc4ccccc4c3)o2)nn1C`, the “% Inhibition” value is reported as -3%. For `O=C(CNC(=O)c1ccc(C(F)(F)F)cc1)Nc1cnc2c(c1)COCC2`, the “% Inhibition” value was -1%. With `COc1ccc(CC2C(O)C(Cc3ccc(OC)cc3)C3CCC2N3C)cc1` (stereo not drawn) the “% Inhibition” value was 7%. For `O[C@@H](Cc1ccc2ccccc2n1)c1ccccc1`, the “% Inhibition” value was -5%. For `CC[n+]1c(/C=C/N(C)c2ccccc2)oc2ccccc21`, the “% Inhibition” value was 80%. `Cc1nnc2sc(Nc3ccccc3)nn12` was tested, and the “% Inhibition” value was -2%. With `Cc1cc(C)n(-c2c(C)[nH]c3ccccc23)n1` the “% Inhibition” value was -7%. With `Cc1nn(C)c(Cl)c1CNCc1ccc(N2CCCCC2)nc1` the “% Inhibition” value was -10%. For `CN(Cc1ccc(-c2ccccc2)cc1)c1cc([C@H]2C[C@@H](N)C2)nc(N)n1`, the “% Inhibition” value was 49%. In the case of `CC(C)c1ccc(-c2nc(CN3CCCCC3)cc(CN3CCCCC3)c2O)cc1`, the “% Inhibition” value is reported as 96%. In the case of `CCC[C@H]1C(=O)NCCN1C(=O)c1cnn(CC2CCOCC2)c1C`, the “% Inhibition” value is reported as 8%. In the case of `CC(C)(C)OC(=O)N1CCN(C[C@H]2CN(c3ccc(F)cc3)C(=O)O2)CC1`, the “% Inhibition” value is reported as -11%. With `CC1=CCN(C(=O)Nc2nccs2)CC1` the “% Inhibition” value was 7%. With `COc1cccc(NC(=O)N2CC(O)CC2C2CCCCC2)c1` (stereo not drawn) the “% Inhibition” value was -3%. For `CCC(=O)N(Cc1ccc(-c2ccc(Cl)cc2)o1)[C@H]1CCS(=O)(=O)C1`, the “% Inhibition” value was 38%. With `Cc1cc(C(=O)Nc2ccc3ccccc3c2)co1` the “% Inhibition” value was -5%. With `O=c1cc(COc2ccc(F)c(F)c2)nc2sccn12` the “% Inhibition” value was 3%. For `Cc1ccccc1Cn1cnc2c1c(=O)n(C1CCCCC1)c(=O)n2-c1ccccc1Cl`, the “% Inhibition” value was 78%. In the case of `COc1ccc(C)cc1NC(=O)C[C@H]1CCN(S(C)(=O)=O)C1`, the “% Inhibition” value is reported as 0%. With `CN(c1ccc(Br)cc1)S(=O)(=O)c1ccc2c(c1)CCN2C(=O)C1CCC1` the “% Inhibition” value was -7%. `O=C(Nc1[nH]c(=O)ncc1F)c1cccc2ccccc12` was tested, and the “% Inhibition” value was 84%. For `Cc1occc1C(=O)NC1(c2ccccc2)CCOCC1`, the “% Inhibition” value was -5%. With `COc1ccccc1[C@H]1CC(O)=Nc2c1ncn2-c1cc(F)cc(F)c1` the “% Inhibition” value was -4%. With `COc1ccc(CN2CC[C@@H]3C(=O)NCCCCCCN(Cc4ccncc4)[C@@H]3C2)cc1Cn1ccnc1` the “% Inhibition” value was 47%. `COCc1cc(F)ccc1NC(=O)NC1CCN(c2cc(C)nc(C)n2)CC1` was tested, and the “% Inhibition” value was -5%. For `COC(=O)CN(C(C)C)S(=O)(=O)c1cc(Cl)cc(Cl)c1`, the “% Inhibition” value was 3%. `COc1cccc(NC(=O)c2ccccc2C(=O)OCCN2CCOCC2)c1` was tested, and the “% Inhibition” value was -2%. With `Brc1ccc2c(c1)CN(Cc1c[nH]cn1)CCO2` the “% Inhibition” value was 4%. For `O=C(Nc1cccc2cccnc12)c1cncc(Br)c1`, the “% Inhibition” value was -12%. For `CCOc1cc(CNc2cccc3ccccc23)cc(Br)c1OCC(=O)NC(C)(C)C`, the “% Inhibition” value was 89%. In the case of `Clc1ccc(-c2noc(C3CNC3)n2)cc1`, the “% Inhibition” value is reported as 21%. With `c1ccc2oc(-c3ccnc4nncn34)cc2c1` the “% Inhibition” value was -7%. `Cc1cccc(C)c1NC(=O)c1cc(-c2cccc3ccccc23)[nH]n1` was tested, and the “% Inhibition” value was 2%. For `COc1ccc(CCc2nnc(NC(=O)Cc3c(C)noc3C)[nH]2)cc1OC`, the “% Inhibition” value was 15%. For `CCS(=O)(=O)N1CCN(c2nc(Cc3ccc(C)cc3)nc3c2c(C)nn3-c2ccccc2)CC1`, the “% Inhibition” value was -3%. With `Cc1ccc(Oc2ccccc2CNC(=O)[C@@H]2CCC(=O)N2)cc1` the “% Inhibition” value was -6%. `C[C@@H]1NC(=O)N(C2CCCN(Cc3cccc(C(F)(F)F)c3)C2=O)C1=O` (stereo partly drawn) was tested, and the “% Inhibition” value was -11%. With `CCOC(=O)C1CCC(CN(Cc2ccc(OC)cc2)S(=O)(=O)c2cc(C(=O)Nc3ccc(OCC)cc3)ccc2F)CC1` (stereo not drawn) the “% Inhibition” value was 50%. For `Cc1cc(=O)n2ncc(C(=O)NCc3cc(F)cc(F)c3)c2[nH]1`, the “% Inhibition” value was -13%. For `CC(C)n1[nH]c(=O)c2c(C3CCCCC3)c3sc(=O)[nH]c3nc21`, the “% Inhibition” value was -3%. With `Cc1c(C2CC2)n[nH]c1NC(=O)C1CC1c1ccccc1` (stereo not drawn) the “% Inhibition” value was -1%. For `COc1cccc(CNCCN2CCOCC2)c1OCc1ccc(Cl)cc1Cl`, the “% Inhibition” value was 7%. `Cc1ccc(S(=O)(=O)c2c(NS(=O)(=O)c3ccccc3)n(CCc3ccccc3)c3nc4ccccc4nc23)cc1` was tested, and the “% Inhibition” value was 100%. In the case of `O=C(Nc1ccc(Cl)cc1)c1cccc(N2C(=O)C3CCC(c4ccccc4)CC3C2=O)c1` (stereo not drawn), the “% Inhibition” value is reported as -5%. For `CCc1cccc(NC(=O)N2CCN(C3=CC4=NC[C@H](C)N4C=N3)CC2)c1`, the “% Inhibition” value was 46%. In the case of `CCN1C(=O)C[C@H](C(=O)Nc2cnc3ccccc3c2)[C@H]1c1nccn1CC`, the “% Inhibition” value is reported as 2%. With `O=C(Nc1ccccc1Cl)N1CCC(N2CCc3sccc3C2)CC1` the “% Inhibition” value was 37%. With `O=C(CN1C=CCC=C1c1nc(-c2ccc(Br)cc2)cs1)c1ccccc1` the “% Inhibition” value was 35%. With `O=C(Nc1ccncc1)c1nc(N2CCCC2)ncc1Br` the “% Inhibition” value was -5%. With `O=C(O)C1C2C=CC(O2)C1C(=O)NC1CCCc2ccccc21` (stereo not drawn) the “% Inhibition” value was -4%. For `C=CCOC(=S)NC(=O)Cc1ccccc1Cl`, the “% Inhibition” value was 7%. For `CCS(=O)(=O)Nc1cc2c(C(C)=O)c(C)oc2cc1C`, the “% Inhibition” value was 4%. With `Cc1nc2ccnn2cc1C(=O)Nc1ccc(CCC(C)C)cn1` the “% Inhibition” value was -5%. In the case of `Cc1cc(CN(C)Cc2nccn2C)ccc1N1CCCCC1`, the “% Inhibition” value is reported as -1%. With `CN(C(=O)Cn1cnc2nc(N3CCC(C(=O)NC4CC4)CC3)sc2c1=O)c1ccccc1` the “% Inhibition” value was -14%. With `Cc1ccc(C(=O)Nc2ccc3c(c2)OC(C)(C)C(=O)N3)cc1` the “% Inhibition” value was -4%. With `C[C@@]12CCCCN1CCCc1c2[nH]c2ccccc12` the “% Inhibition” value was -15%. In the case of `CC(C)Cn1ncnc1COC(=O)c1cccnc1`, the “% Inhibition” value is reported as -1%. In the case of `O=C(NC1CCN(Cc2ccccc2)CC1)c1cn[nH]c1-c1ccccc1`, the “% Inhibition” value is reported as -3%. For `CS(=O)(=O)n1c(CCCc2ccccc2)nc2ccccc21`, the “% Inhibition” value was 1%. With `CC(=O)Nc1cc(NC(=O)c2cccc[n+]2[O-])c(F)cc1F` the “% Inhibition” value was -2%. In the case of `CCc1cc(C(=O)N(CC)c2ccccc2)c2c(C)noc2n1`, the “% Inhibition” value is reported as -7%. For `CCCNC(=O)C[C@H](C)CC(=O)NCCc1ccc(OC)c(OC)c1`, the “% Inhibition” value was 4%. For `O=S(=O)(c1cccc(Cl)c1)N1CCc2nc(N3CCCCC3)nc(Oc3ccccc3)c2C1`, the “% Inhibition” value was 73%. For `COc1ccccc1N(Cc1ccccc1)C1=NC(=[N+](Cc2ccccc2)c2ccccc2OC)c2ccccc21`, the “% Inhibition” value was 74%. For `COc1ccc(C)cc1-n1ccc(C(=O)N2CCCc3c(C(N)=O)cccc32)n1`, the “% Inhibition” value was -11%. With `COc1cccc(-c2nc3n(c2C(=O)Nc2cccc(Cl)c2)CCS3(=O)=O)c1` the “% Inhibition” value was -3%. With `O[C@@H](CNCc1ccsc1C(F)(F)F)c1cc(Cl)c2c(c1)OCCO2` the “% Inhibition” value was 32%. For `CC[n+]1c(C)sc2cc(-c3ccccc3)sc21`, the “% Inhibition” value was -15%.
